Results on seven compounds are retold here after PubChem BioAssay (NCI).

The panel holds about 83,000 compounds, 20% with a hit somewhere; the sample as a whole holds those more often.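 The endpoint reported here, percent growth, reads 100 for growth as untreated, 0 for no net growth and -100 for all cells dead.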 Values without a mark were called inactive. The source made the active and inactive calls. How the source made its calls: active means growth percent below 10; inactive means the rest.

Holding throughout (test): NCI-60 one-dose screen, 48 h (100 = growth as untreated, 0 = no growth, -100 = all killed)
One assay relates to NCI-H23 lung. Particulars: 10 µM unless noted.
In another assay the test system is NCI-H226 lung. Particulars: 10 µM unless noted.
In the next assay the test system is NCI-H322M lung. To be noted: 10 µM unless noted.
The test system of the next assay is HOP-62 NSCLC. To be noted: 10 µM unless noted.
Another assay deals with NCI-H460 lung. To be noted: 10 µM unless noted.
In another assay the test system is HOP-92 NSCLC. Particulars: 10 µM unless noted.
The next assay deals with NCI-H522 lung. Particulars: 10 µM unless noted.
Another assay deals with A549/ATCC NSCLC. To be noted: 10 µM unless noted.
A further assay deals with 786-0 renal. To be noted: 10 µM unless noted.
The test system of another assay is COLO 205 colon. Particulars: 10 µM unless noted.
The subject of another assay is DU-145 prostate. To be noted: 10 µM unless noted.
The next assay relates to K-562 leukemia. To be noted: 10 µM unless noted.
For the next assay, the system named is MALME-3M melanoma. Particulars: 10 µM unless noted.
A further assay deals with MDA-MB-231 breast. To be noted: 10 µM unless noted.
The next assay concerns SF-268 CNS. To be noted: 10 µM unless noted.
The test system of another assay is SF-295 CNS. Particulars: 10 µM unless noted.
For the next assay, the system named is SF-539 CNS. To be noted: 10 µM unless noted.
The test system of the next assay is UACC-257 melanoma. Particulars: 10 µM.
For a further assay, the system named is M14 melanoma. To be noted: 10 µM unless noted.
The test system of the next assay is RXF 393 renal. Particulars: 10 µM unless noted.

Turning to `Cc1occc1-c1nc2s/c(=C\c3cn(-c4ccccc4)nc3-c3ccccc3)c(=O)n2n1`, the growth in the assay with NCI-H23 lung is 88.5%; with NCI-H226 lung, 97.4%; with NCI-H322M lung it was 107%; in the assay on HOP-62 NSCLC, 118%; in the assay with NCI-H460 lung it was 103%; with HOP-92 NSCLC it was 67.8%. Also, the growth in the assay with NCI-H522 lung is 92.3%; in the assay on A549/ATCC NSCLC, 95.7%; with 786-0 renal, 101%; in the assay with COLO 205 colon, 118%; in the assay with DU-145 prostate, 106%; with K-562 leukemia, 106%. Besides, the growth was 101% with MALME-3M melanoma; 97.8% in the assay on MDA-MB-231 breast; 101% in the assay with SF-268 CNS; 101% with SF-295 CNS; 91.2% in the assay on SF-539 CNS; 96% in the assay on UACC-257 melanoma. For the same compound, the growth in the assay on M14 melanoma is 100%.
Turning to `COC1=C(c2ccccc2)C(=O)C(OC)=C(c2ccccc2)C1=O`, the growth with NCI-H23 lung was 100%; in the assay with NCI-H226 lung, 95.5%; in the assay with NCI-H322M lung, 106%; in the assay on HOP-62 NSCLC it was 89.9%; in the assay with NCI-H460 lung, 106%; with HOP-92 NSCLC, 97.6%. In addition, the growth is 83.8% with NCI-H522 lung; 74.3% in the assay on A549/ATCC NSCLC; 99.2% in the assay on 786-0 renal; 108% in the assay on COLO 205 colon; 117% in the assay with DU-145 prostate; 77.2% with K-562 leukemia. Besides, the growth was 112% in the assay on MALME-3M melanoma; 94.5% with MDA-MB-231 breast; 106% in the assay with RXF 393 renal; 106% in the assay on SF-268 CNS; 100% in the assay with SF-295 CNS; 102% in the assay with SF-539 CNS. In the assay on M14 melanoma, the growth was 98.9%.
Regarding `COc1ccc(-c2cc(-c3cccc4ccccc34)n3c(n2)nc2ccccc23)cc1OC`, the growth in the assay with NCI-H23 lung was 44.7%; in the assay with NCI-H226 lung, 19.8%; with NCI-H322M lung, 75.8%; in the assay on HOP-62 NSCLC it was -0.816% (active); with NCI-H460 lung, 3.44% (active); in the assay on HOP-92 NSCLC it was 11.5%. Further, the growth in the assay on NCI-H522 lung is 48.1%; in the assay on A549/ATCC NSCLC, 24.2%; in the assay on 786-0 renal, 10.5%; with COLO 205 colon, 65.4%; in the assay with DU-145 prostate, 15.7%; with K-562 leukemia, 32.8%. In addition, the growth with MALME-3M melanoma was 16.9%; in the assay on MDA-MB-231 breast, 66.7%; in the assay on SF-268 CNS, 35.3%; with SF-295 CNS, 2.25% (active); in the assay with SF-539 CNS it was 31.1%; in the assay with UACC-257 melanoma it was 60.8%. Moreover, the growth in the assay with M14 melanoma is 36%.
Turning to `CC1CCN(S(=O)(=O)c2ncsc2-c2ccccc2)CC1`, the growth was 92.9% in the assay with NCI-H23 lung; 99.9% in the assay on NCI-H226 lung; 98.6% in the assay on NCI-H322M lung; 85.3% with HOP-62 NSCLC; 91.5% with NCI-H460 lung; 116% in the assay on HOP-92 NSCLC. For the same compound, the growth with NCI-H522 lung is 98.5%; in the assay with A549/ATCC NSCLC, 93.1%; in the assay with 786-0 renal, 30.8%; with COLO 205 colon, 112%; with DU-145 prostate, 92%; in the assay on K-562 leukemia, 72.7%. Further, the growth in the assay on MALME-3M melanoma was 78.7%; in the assay on MDA-MB-231 breast, 92%; with RXF 393 renal it was 9.28% (active); in the assay with SF-268 CNS it was 82.9%; in the assay on SF-295 CNS, 30.7%; in the assay with SF-539 CNS it was 44.3%. Besides, the growth was 106% in the assay with UACC-257 melanoma and 83.5% with M14 melanoma.
In the case of `CN1CCN(c2ccc(C(=O)Nc3cccc(-c4cn(-c5ccc(S(N)(=O)=O)cc5)nn4)c3)cc2C(F)(F)F)CC1`, the growth in the assay on NCI-H23 lung was 82.2%; in the assay with NCI-H226 lung, 96.8%; in the assay with NCI-H322M lung, 72%; in the assay with HOP-62 NSCLC, 85.7%; with NCI-H460 lung, 78.8%; in the assay with HOP-92 NSCLC it was 56.4%. The growth in the assay with NCI-H522 lung is 90.2%; in the assay with A549/ATCC NSCLC, 91.5%; in the assay on 786-0 renal, 52.5%; in the assay on COLO 205 colon, 85.3%; in the assay with DU-145 prostate, 92.5%; with K-562 leukemia, 9.33% (active). For the same compound, the growth in the assay with MALME-3M melanoma is 71.4%; in the assay on MDA-MB-231 breast, 63.6%; in the assay with RXF 393 renal it was 6.63% (active); in the assay with SF-268 CNS it was 82.9%; with SF-295 CNS, 90.4%; with SF-539 CNS it was 46.2%. Further, the growth was 95.8% in the assay on UACC-257 melanoma and 82.2% in the assay on M14 melanoma.
Take `COc1cc2oc(-c3cccc(NC(=O)c4cc(NC(=O)[C@H](C)N)ccc4Cl)c3)cc(=O)c2c(OC)c1OC`: the growth is 91.5% with NCI-H23 lung; 86% in the assay with NCI-H226 lung; 104% in the assay on NCI-H322M lung; 105% in the assay with HOP-62 NSCLC; 99.8% in the assay with NCI-H460 lung; 17.2% in the assay on HOP-92 NSCLC. In addition, the growth in the assay with NCI-H522 lung is 94.9%; in the assay with A549/ATCC NSCLC, 96.3%; in the assay with 786-0 renal, 91.7%; in the assay with COLO 205 colon, 101%; in the assay on DU-145 prostate, 95.2%; in the assay on K-562 leukemia, 78.8%. The growth in the assay with MALME-3M melanoma was 111%; in the assay with MDA-MB-231 breast, 82.4%; with RXF 393 renal, 84.8%; in the assay on SF-268 CNS, 92.2%; in the assay with SF-295 CNS, 92.3%; with SF-539 CNS, 91.1%. Further, the figures for the growth with UACC-257 melanoma and in the assay with M14 melanoma were 129% and 115%, respectively.
Take `COC(=O)c1c(C(=O)OC)c2n(CC(=O)Nc3cccc4cccnc34)c3ccccc3n2c1C(=O)c1ccc(C)cc1`: the growth with NCI-H23 lung was 94.1%; in the assay with NCI-H226 lung, 88%; in the assay with NCI-H322M lung, 99%; in the assay on HOP-62 NSCLC, 96%; in the assay on NCI-H460 lung, 103%; in the assay on HOP-92 NSCLC it was 89.7%. Besides, the growth was 80.5% in the assay with NCI-H522 lung; 91.2% with A549/ATCC NSCLC; 101% in the assay with 786-0 renal; 114% in the assay on COLO 205 colon; 105% with DU-145 prostate; 91.2% with K-562 leukemia. The growth with MALME-3M melanoma is 97.7%; in the assay on MDA-MB-231 breast, 88.4%; in the assay with RXF 393 renal, 97.8%; in the assay on SF-268 CNS, 97.2%; with SF-295 CNS, 95.1%; in the assay on SF-539 CNS, 106%. Moreover, the growth in the assay on UACC-257 melanoma is 104%; in the assay with M14 melanoma, 99.9%.
